In PubChem BioAssay AID1159580 (chemical genetic matrix, 2015):
Screen size: about 5,500 compounds; about 2,000 (36%) were called active. About 18% were inconclusive and are not listed. Cut-off read from the data, not from the text of the source: active = normalized growth mostly below about 0.91 (no sharp cut-off); inconclusive = no clear call, values can overlap the other calls; inactive = mostly above about 0.92. Some of the results follow.

Test: chemical genetic growth profiling, strain panel (AID 1159580);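 note: tested at 20 µM; growth read once vehicle control cultures reached saturation at 30 °C; 1 = growth at the plate median or of vehicle wells; lower values mean less growth of the strain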
Conditions: S. cerevisiae deletion strains, growth OD

Measured: normalized growth

Cc1c(O)cc(O)c2c(=O)c(-c3ccc(O)cc3)coc12
inactive: locus YBR021W, strain FUR4, stronger effect = lower value 1.01 | locus YBR229C, strain ROT2, stronger effect = lower value 1 | locus YCL029C, strain bik1, stronger effect = lower value 1.02 | locus YDL035C, strain GPR1, stronger effect = lower value 1.01 | locus YDL074C, strain BRE1, stronger effect = lower value 1.01 | locus YDL101C, strain DUN1, stronger effect = lower value 1.01 | locus YDL185W, strain tfp1, stronger effect = lower value 1.01 | locus YDL192W, strain arf1, stronger effect = lower value 1.02 | locus YDR101C, strain arx1, stronger effect = lower value 1 | locus YDR150W, strain NUM1, stronger effect = lower value 0.997 | locus YDR162C, strain NBP2, stronger effect = lower value 1 | locus YDR318W, strain mcm21, stronger effect = lower value 1 | locus YDR388W, stronger effect = lower value 1.01 | locus YDR502C, strain sam2, stronger effect = lower value 1.01 | locus YEL061C, strain CIN8, stronger effect = lower value 0.993 | locus YER110C, stronger effect = lower value 1.02 | locus YER155C, strain BEM2, stronger effect = lower value 1.01 | locus YER167W, strain BCK2, stronger effect = lower value 1 | locus YGL078C, strain dbp3, stronger effect = lower value 1.01 | locus YGL086W, strain mad1, stronger effect = lower value 1.02 | locus YGL248W, strain PDE1, stronger effect = lower value 1 | locus YGR078C, strain PAC10, stronger effect = lower value 0.978 | locus YGR135W, strain pre9, stronger effect = lower value 1.03 | locus YGR229C, strain SMI1, stronger effect = lower value 0.987 | locus YGR252W, strain gcn5, stronger effect = lower value 0.983 | locus YHR030C, strain SLT2, stronger effect = lower value 1 | locus YHR079C, strain IRE1 (second series), stronger effect = lower value 1 | locus YHR094C, strain hxt1, stronger effect = lower value 1 | locus YHR129C, strain ARP1, stronger effect = lower value 1 | locus YHR200W, strain rpn10, stronger effect = lower value 1.01 | locus YIL066C, strain RNR3, stronger effect = lower value 0.995 | locus YIL073C, strain SPO22, stronger effect = lower value 1.07 | locus YIL125W, strain kgd1, stronger effect = lower value 0.996 | locus YIR030C, strain dcg1, stronger effect = lower value 1.01 | locus YJL095W, strain BCK1, stronger effect = lower value 0.998 | locus YJL134W, strain LCB3, stronger effect = lower value 1 | locus YJL168C, strain set2, stronger effect = lower value 1 | locus YJL187C, strain SWE1 (second series), stronger effect = lower value 0.991 | locus YJR043C, strain POL32, stronger effect = lower value 0.997 | locus YJR075W, strain HOC1, stronger effect = lower value 0.99 | locus YKL009W, strain mrt4, stronger effect = lower value 0.99 | locus YKL068W, stronger effect = lower value 1 | locus YKL085W, strain MDH1 (second series), stronger effect = lower value 0.994 | locus YKL085W, strain MDH1, stronger effect = lower value 0.994 | locus YKL190W, strain CNB1, stronger effect = lower value 0.986 | locus YKR001C, strain vps1, stronger effect = lower value 0.992 | locus YLR039C, strain RIC1, stronger effect = lower value 1.18 | locus YLR058C, strain SHM2, stronger effect = lower value 0.993 | locus YLR102C, strain apc9, stronger effect = lower value 1.01 | locus YLR262C, strain YPT6, stronger effect = lower value 1.21 | locus YLR268W, strain sec22, stronger effect = lower value 1.01 | locus YLR330W, strain CHS5, stronger effect = lower value 1.01 | locus YLR342W, strain FKS1 (second series), stronger effect = lower value 1.02 | locus YLR371W, strain rom2, stronger effect = lower value 1.01 | locus YLR418C, strain cdc73, stronger effect = lower value 0.95 | locus YML016C, strain PPZ1, stronger effect = lower value 1.01 | locus YML032C, strain rad52, stronger effect = lower value 0.995 | locus YML124C, strain tub3, stronger effect = lower value 1.02 | locus YMR078C, strain ctf18, stronger effect = lower value 1.01 | locus YMR223W, strain ubp8, stronger effect = lower value 1.01 | locus YMR263W, strain SAP30, stronger effect = lower value 0.989 | locus YMR307W, strain GAS1, stronger effect = lower value 0.993 | locus YNL067W, strain RPL9B, stronger effect = lower value 0.986 | locus YNL153C, strain GIM3, stronger effect = lower value 0.979 | locus YNL233W, strain BNI4, stronger effect = lower value 0.979 | locus YNL250W, strain rad50, stronger effect = lower value 1.01 | locus YNL271C, strain bni1, stronger effect = lower value 1.02 | locus YNL298W, strain CLA4, stronger effect = lower value 1.01 | locus YNL307C, strain MCK1, stronger effect = lower value 1.01 | locus YNR052C, strain pop2, stronger effect = lower value 1.01 | locus YOL012C, strain htz1 1.03 | locus YOL147C, strain pex11, stronger effect = lower value 0.998 | locus YOR061W, strain CKA2, stronger effect = lower value 1 | locus YOR069W, strain VPS5, stronger effect = lower value 1.01 | locus YOR136W, strain idh2, stronger effect = lower value 0.999 | locus YOR144C, strain elg1, stronger effect = lower value 1 | locus YOR184W, strain ser1, stronger effect = lower value 0.988 | locus YOR316C, strain cot1, stronger effect = lower value 1.02 | locus YPL055C, strain LGE1, stronger effect = lower value 0.944 | locus YPR119W, strain clb2, stronger effect = lower value 1 | locus YPR141C, strain kar3, stronger effect = lower value 1.02 | locus YPR163C, strain tif3, stronger effect = lower value 1 | locus YPR167C, strain met16, stronger effect = lower value 1.03 | strain wtn01, stronger effect = lower value 1.01
